From PubChem BioAssay (EPA / NIEHS)
Results filed as inconclusive are left out. Activity calls are given as the source filed them. The calls were made as follows: active = hit-call score of the fitted dose curve at least 0.9, where 1 is the maximum; inconclusive = response in the unintended direction; inactive = score below 0.9.

molecular target: human RAR-related Orphan Receptor beta (RORb), RORB (gene 6096) (UniProt Q92753); test: ATG_RORb_TRANS: Attagene TRANS-FACTORIAL HepG2 Assay for human RAR-related Orphan Receptor beta (RORb) (AID 2283010)
Sequence (Q92753 whole entry, looked up, the tested form may be a part): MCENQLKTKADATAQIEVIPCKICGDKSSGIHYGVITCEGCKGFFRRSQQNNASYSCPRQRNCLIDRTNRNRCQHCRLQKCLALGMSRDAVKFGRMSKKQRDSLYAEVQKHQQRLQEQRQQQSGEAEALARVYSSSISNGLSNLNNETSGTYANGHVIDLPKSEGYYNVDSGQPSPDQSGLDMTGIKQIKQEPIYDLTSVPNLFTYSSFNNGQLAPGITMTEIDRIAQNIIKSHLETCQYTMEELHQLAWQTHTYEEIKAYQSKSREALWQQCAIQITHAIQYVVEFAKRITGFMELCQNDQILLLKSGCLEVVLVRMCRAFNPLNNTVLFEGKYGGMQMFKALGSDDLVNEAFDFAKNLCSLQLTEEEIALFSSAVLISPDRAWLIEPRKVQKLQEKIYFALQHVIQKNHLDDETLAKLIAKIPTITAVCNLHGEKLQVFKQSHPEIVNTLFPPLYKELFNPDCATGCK
Summary of the method: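 Readout is reporter-gene mRNA induction, detected as fluorescence after RT-PCR and capillary electrophoresis, fitted for gain of signal against DMSO controls. Transiently transfected HepG2 liver cells carrying GAL4-UAS reporter constructs were treated for 24 hours.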

outcome, inactive:
COCCOCCOCCO, CC(=O)C(C)O (stereo not given), Clc1cc(Cl)c(-c2c(Cl)c(Cl)cc(Cl)c2Cl)cc1Cl, O=C(CS)OCCOC(=O)CS, COc1ccc(CCC(C)=O)cc1, CC1(C)C2=CCCC(C)(C)[C@]23CC[C@H]1C3, CS(=O)(=O)OCCCCOS(C)(=O)=O, ON=C1CCCCC1, CC(C)C[C@H](NC(=O)OCC1c2ccccc2-c2ccccc21)C(=O)O, O=C(O)CCCCCCCCCCCC(=O)O, CCC(=O)OCCOc1ccccc1, CC1(C)CCC[C@]2(C)[C@H]3CCO[C@]3(C)CC[C@@H]12, C#CC(C)(O)CC(C)C (stereo not given), O=C1OC[C@H](Cc2cccc(O)c2)[C@H]1Cc1cccc(O)c1, CC1=C(Br)C(=O)C(Br)=C/C1=C(/c1ccccc1S(=O)(=O)O)c1cc(Br)c(O)c(Br)c1C, C=C(C#N)C(=O)OCC, CC(C)(N=C=O)c1cccc(C(C)(C)N=C=O)c1, CCCN(CCC)S(=O)(=O)c1ccc(C(=O)O)cc1, CC(=O)O[C@@H]1CC2CCC1(C)C2(C)C (stereo not given in full), CCN(CCC#N)c1ccc(N=Nc2ccc([N+](=O)[O-])cc2)cc1
